Assay outcomes: PubChem BioAssay, Corson Lab, School of Medicine, Indiana University
The full list was thinned out, with hits kept by preference.
FECH inh = inhibitors of human ferrochelatase. purified FECH, Ni-mesoporphyrin absorbance 550 nm. calls only at 10 µM (by protocol). 20,000 tested, 3.3% active;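 active = enzyme reaction rate more than 3 SD below the solvent-only control wells on the same plate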;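 note: lower slope than DMSO wells means FECH inhibition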
Target sequence (P22830 whole entry, looked up): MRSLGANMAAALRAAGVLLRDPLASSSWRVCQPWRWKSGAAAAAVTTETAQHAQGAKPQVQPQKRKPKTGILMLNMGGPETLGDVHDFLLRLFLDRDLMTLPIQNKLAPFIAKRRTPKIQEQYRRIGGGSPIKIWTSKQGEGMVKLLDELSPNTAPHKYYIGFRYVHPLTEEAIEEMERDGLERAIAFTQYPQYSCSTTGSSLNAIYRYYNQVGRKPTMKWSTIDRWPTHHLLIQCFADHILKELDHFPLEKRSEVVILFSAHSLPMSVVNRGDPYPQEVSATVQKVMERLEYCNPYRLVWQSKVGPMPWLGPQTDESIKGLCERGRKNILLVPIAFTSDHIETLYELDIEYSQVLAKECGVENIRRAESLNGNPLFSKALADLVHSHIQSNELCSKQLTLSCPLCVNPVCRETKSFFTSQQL
Starred values were filed as active, the others as inactive.

Results for Cc1cc(Sc2ccccc2NC(=O)COc2ccc(Cl)cc2)n2nc(-c3ccccc3)nc2n1 ?
FECH inh: inactive

What do the screens show for `Cc1ccccc1NCc1cc(=O)n2[nH]c(NCc3ccc(F)cc3)nc2n1`?
FECH inh: active

Results for COc1cccc(-c2cc(N3CCN(S(=O)(=O)c4ccc(Br)cc4)CC3)ncn2)c1 ?
FECH inh: inactive

What do the screens show for `CCc1c(C)nc2ncnn2c1Sc1ccc(NC(=O)NCc2ccc(F)cc2)cc1`?
FECH inh: inactive

How did CCCN1CCN(S(=O)(=O)c2ccc3c(c2)CCN3C(=O)CCC(=O)N2CCOCC2)CC1 do in these assays?
FECH inh: inactive

How did COc1ccc(NC(=O)CN2CCCN(Cc3ccc(Cl)cc3)S2(=O)=O)cc1Cl do in these assays?
FECH inh: active

What do the screens show for `COc1ccccc1Cn1c(CNS(=O)(=O)c2ccc(F)cc2)nc2cccnc21`?
FECH inh: inactive

Results for CCCNC(=O)Cn1c(=O)n(Cc2ccc(C(=O)NC)cc2)c(=O)c2cc(OC)c(OC)cc21 ?
FECH inh: inactive

What do the screens show for `CCc1cccc(N2C(=O)N(Cc3cc(F)cc(F)c3)c3ccccc3S2(=O)=O)c1`?
FECH inh: active

How did Cc1ccc(-c2nc3cccnc3n2CCNS(=O)(=O)c2ccc(CC(C)C)cc2)cc1 do in these assays?
FECH inh: inactive

What do the screens show for `Cc1ccc(OCC(=O)Nc2cc(C)nn2-c2ncnc3c2cnn3-c2ccc(Cl)cc2)cc1`?
FECH inh: inactive

How did CCCNC(=O)NCc1cc(C)cc2c(C)c(CC)[nH]c12 do in these assays?
FECH inh: inactive

How did Cc1cccc(N(Cc2nc3nc(C)cc(C)n3n2)C(=O)CC(C)C)c1 do in these assays?
FECH inh: inactive

How did CCCNC(=O)N1CCC(n2cnc3cccnc32)CC1 do in these assays?
FECH inh: inactive

How did COCCn1c(CNC(=O)c2ccc(OC)cc2OC)nc2cccnc21 do in these assays?
FECH inh: inactive

What do the screens show for `Cn1c(=O)c(C(=O)Nc2ccccn2)nc2ccccc21`?
FECH inh: active

How did O=C(c1csc(S(=O)(=O)NCc2ccccn2)c1)N1CCCC1 do in these assays?
FECH inh: inactive

What do the screens show for `CCn1nc(C)c(NC(=O)CN2CCCC2c2cc(C(C)C)on2)c1C` (centres undefined)?
FECH inh: inactive

What do the screens show for `CCc1ccc(-n2c(CN3CCN(S(=O)(=O)c4ccc(C)cc4C)CC3)nc3cccnc32)cc1`?
FECH inh: inactive

How did COc1ccc(OCC(=O)Nc2cccc(OCc3cc(=O)n4ccc(C)cc4n3)c2)cc1 do in these assays?
FECH inh: inactive

Results for CCn1c(=O)n(Cc2ccc(Br)cc2F)c(=O)c2cnc(-c3ccc(OC)cc3)nc21 ?
FECH inh: inactive

How did Cc1cc(C)n(C2CCN(Cc3ncc[nH]3)C2)n1 (centres undefined) do in these assays?
FECH inh: inactive

Results for Cc1nc2nc(C)c(NC(=O)Nc3ccccc3Cl)c(=O)n2[nH]1 ?
FECH inh: inactive

What do the screens show for `CC(C)NC(=O)[C@@H]1C[C@H](N)CN1C(=O)c1cccc2c3c([nH]c12)CCCC3`?
FECH inh: active

Results for O=C(CCC(=O)N1CCOC2(CNCCOC2)C1)NC1CCCC1 (centres undefined) ?
FECH inh: inactive

How did O=c1c(NCc2ccccc2Cl)c(-c2ccc3c(c2)CCCC3)c1=O do in these assays?
FECH inh: inactive

Results for Cc1ccccc1-c1nc2nc(CNc3cccc(C(F)(F)F)c3)cc(=O)n2[nH]1 ?
FECH inh: inactive

Results for Cc1ccc(N2C(=O)CCS2(=O)=O)cc1S(=O)(=O)N1CCN(c2ccccc2F)CC1 ?
FECH inh: active

How did Cc1nc2nc(C)c(NC(=O)Nc3ccc(F)c(Cl)c3)c(=O)n2[nH]1 do in these assays?
FECH inh: inactive

Results for CCOC(=O)c1cc2n(n1)CC(C)(C(=O)NCCC(C)C)N(c1ccc(F)cc1F)C2=O (centres undefined) ?
FECH inh: inactive

How did Cn1cnc(S(=O)(=O)Nc2ccc(S(N)(=O)=O)cc2)c1 do in these assays?
FECH inh: inactive

What do the screens show for `Cc1ccc(CN2c3ccccc3-c3nc(SCC(=O)Nc4ccc(F)c(Cl)c4)ncc3S2(=O)=O)cc1`?
FECH inh: active

What do the screens show for `C=Cc1cccc(CN2CCC(CNC(=O)c3ccc(=O)[nH]n3)C2)c1` (centres undefined)?
FECH inh: inactive

How did CCn1c(CNS(=O)(=O)c2ccc(CC(C)C)cc2)nc2cccnc21 do in these assays?
FECH inh: inactive

How did CN(Cc1ccoc1)C(=O)c1cn(CC2CCCCC2)nn1 do in these assays?
FECH inh: inactive

What do the screens show for `Cc1cc(NC(=O)CCC2CCCCC2)n(-c2ncnc3c2cnn3-c2ccc(Cl)cc2)n1`?
FECH inh: inactive

Results for CCOc1ccc(NS(=O)(=O)c2cc(N3C(=O)CCS3(=O)=O)ccc2OC)cc1 ?
FECH inh: inactive

What do the screens show for `CN(CCO)c1nc(Nc2ccccc2)c2cnn(-c3ccccc3)c2n1`?
FECH inh: inactive

What do the screens show for `Cc1cc(C)n2nc(CN(C(=O)c3cccc(Cl)c3)c3ccccc3)nc2n1`?
FECH inh: inactive

Results for Cc1cccc(C(=O)Nc2nc3n(n2)C(c2ccccc2Cl)C=C(c2ccccc2)N3)c1 (centres undefined) ?
FECH inh: inactive

How did COc1ccc(Cl)cc1S(=O)(=O)N1CCC(n2c(C(F)(F)F)nc3cccnc32)CC1 do in these assays?
FECH inh: inactive

How did CCc1ccc(NC(=O)CN2CCCN(Cc3ccc(C)cc3)S2(=O)=O)cc1 do in these assays?
FECH inh: inactive

Results for COCCNC(=O)c1nc[nH]c1C(=O)NCc1ccccc1 ?
FECH inh: active

How did C=CCN(CC=C)c1cc(C)nc2nc(-c3cccnc3)nn12 do in these assays?
FECH inh: inactive

What do the screens show for `CCc1ncc2c(n1)CN(C(=O)c1ccc(N3CCCC3=O)cc1)C2`?
FECH inh: inactive

How did Cc1cccc(N2CCN(c3c(-c4ccc5c(c4)CCCC5)c(=O)c3=O)CC2)c1C do in these assays?
FECH inh: inactive

What do the screens show for `O=S(=O)(NCc1nc2cccnc2n1C1CC1)c1ccc(Cl)cc1`?
FECH inh: inactive

Results for Cc1nc(CC(=O)N2CCn3c(C(N)=O)cnc3C2)c(C)s1 ?
FECH inh: inactive

What do the screens show for `CCCNC(=O)C1CCN(c2ccc(-c3ccccc3)nn2)CC1`?
FECH inh: inactive

How did Cc1ccc(NC(=O)CN2C(=O)c3cccnc3Sc3ccccc32)cc1F do in these assays?
FECH inh: active

How did CC(=O)Nc1nc2n(n1)C(c1c(F)cccc1Cl)C=C(c1ccccc1)N2 (centres undefined) do in these assays?
FECH inh: active

Results for CCOc1ccccc1-c1nc(Cn2c(=O)c3cnc(-c4ccc(C)cc4)nc3n(C)c2=O)c(C)o1 ?
FECH inh: inactive

How did Cn1c(=O)c(C(=O)Nc2ccc(Cl)cc2)nc2ccccc21 do in these assays?
FECH inh: inactive

How did CCCCc1cn(C2CCN(C(=O)C3CC(=O)N(C(C)(C)C)C3)CC2)nn1 (centres undefined) do in these assays?
FECH inh: inactive

What do the screens show for `O=C(CN1CCN(Cc2ccccc2F)S1(=O)=O)Nc1ccc(F)c(Cl)c1`?
FECH inh: inactive

How did CCc1ccc(NS(=O)(=O)c2ccc(N)c(S(N)(=O)=O)c2)cc1 do in these assays?
FECH inh: active

Results for COC(=O)c1coc(CN2CCOC(c3ccc4cc(OC)ccc4c3)C2)n1 (centres undefined) ?
FECH inh: inactive

Results for Cc1ccc(S(=O)(=O)Nc2nc3n(n2)C(c2ccccc2)C=C(c2ccc(Cl)cc2)N3)cc1 (centres undefined) ?
FECH inh: inactive

Results for CN1[C@H]2CC[C@@H]1CN(C(=O)C1(C)CCCCC1)CC2 ?
FECH inh: inactive

What do the screens show for `CCOc1ccccc1Nc1cc(C(C)C)nc2nc(-c3cccnc3)nn12`?
FECH inh: inactive

Results for CCOC(=O)c1ccccc1NC(=O)CN1CCCN(Cc2ccc(C)cc2)S1(=O)=O ?
FECH inh: inactive
